# Screen size: about 69,000 compounds; about 8,600 (12%) showed an effect of 50% or more. Only a selection was taken, and strong results are over-represented in it overall.
# System: Plasmodium berghei
# Assay: Screen against P. berghei liver stage (PbLuc), transformed with Luciferase, at 10uM
# Type: functional, HepG2
# Conditions: tested at 10 uM
row,SMILES,INHIBITION
1,NC1CCC(n2cc(C(=O)NC3COc4ccccc43)nn2)CC1 (stereo unspecified),-28%
2,O=C(NCc1nnc2n1CCCC2)c1ccc(C2CCCO2)s1 (stereo unspecified),59.1%
3,CCN(CC)c1ncc(CNCC2CCCn3ccnc32)s1 (stereo unspecified),30.8%
4,Cc1ncc2c(n1)CN(Cc1nc(-c3ccsc3)oc1C)CC2,-4.92%
5,CC(C)=CCN1CCC2(CC1)c1ccccc1[C@@H](N1CCSCC1)[C@@H]2O,56.5%
6,CNc1nc2c(c(C(=O)N3CCCC3)n1)CN(Cc1ccco1)CC2,17.2%
7,Cc1cnc(CN(C)C2CCN(CCCc3cnn(C)c3)C2)o1 (stereo unspecified),48.2%
8,CC(=O)Nc1nc(-c2ccc(C)c(C)c2)c[nH]1,7.22%
9,OCCN(Cc1nc(-c2ccc3c(c2)OCO3)no1)Cc1cccs1,17.6%
10,COC(=O)N1C[C@@H]2CC[C@H]1CN(Cc1cscn1)C2,-14.8%
11,CC(C)CNc1nnc(SC(C(=O)NCc2cccnc2)C(C)C)s1 (stereo unspecified),-11.3%
12,CCOCC1CN(C(=O)c2cnccn2)Cc2cnn(CC3CC3)c21 (stereo unspecified),6.6%
13,COc1ccc(C2CCCN2C(=O)c2ccnc(NC3CC3)c2)cc1 (stereo unspecified),-59.3%
14,CN(C)C(=O)C1SCCc2ccccc21 (stereo unspecified),38.9%
15,CCN1CCN(CC(C)(O)c2cccc(C(F)(F)F)c2)CC1 (stereo unspecified),20.1%
16,Cc1nc(C)n(CC2CCCN2Cc2nc(-c3ccccn3)no2)n1 (stereo unspecified),32.7%
17,CC(=O)NCc1cc2n(n1)CCN(Cc1cc(-c3ccccc3)no1)C2,32.2%
18,Cc1nn(C)c(C)c1CCC(=O)N(C)Cc1ccc2nsnc2c1,-18.3%
19,O=C(Cc1csc(-c2ccco2)n1)N1CCN(c2nccs2)CC1,-21.7%
20,COc1ccc(-c2noc(C(N)CCSC)n2)cc1 (stereo unspecified),36.2%
21,CC(C#N)CSc1ccccc1NCC(=O)NC1CCCCC1 (stereo unspecified),54.4%
22,CCOc1cc(=O)n2c(c1C(=O)OCc1ccc(F)cc1)CCCC2,-3.77%

row,SMILES,INHIBITION
1,COc1nsc2nc(C3CCCN3C(C)=O)ccc12 (stereo unspecified),26.12%
2,CC(C)C(=O)NCCCNC(=O)Nc1cc(-c2ccccc2)ns1,-89.2%
3,CCc1cc(C(=O)N2CCCC2c2nc(C)c(F)c(O)n2)on1 (stereo unspecified),53%
4,CC(C)c1nccn1-c1cccc(C2CCCN2S(=O)(=O)N(C)C)n1 (stereo unspecified),21.9%
5,Fc1ccc(-c2nc(CN3CCCCC3Cn3cncn3)co2)cc1 (stereo unspecified),-0.113%
6,c1ccc(C2CCCN(c3cncc(-n4cccn4)n3)CC2)cc1 (stereo unspecified),90.2%
7,CC(=O)N1CCC2(CCN(C(=O)c3ccc(Cl)c(C(F)(F)F)c3)C2)C1 (stereo unspecified),50.9%
8,O=C(c1cnc2c(cnn2C2CCCC2)c1)N1CCCSCC1,36.1%
9,CC(C)NC(=O)[C@H]1C[C@@H]2[C@@H](C1)OCCN2Cc1nccs1,16.9%
10,CCc1ncc2c(n1)CN(Cc1nc3c(F)cccc3[nH]1)CC2,52.8%
11,Cc1cccc(-c2nc(CNC3CCc4ncnn4C3)no2)c1 (stereo unspecified),23.7%
12,O=C(C[C@@H]1COC[C@H]2CN(CC3CCOCC3)C[C@@H]12)N1CCCCO1,76.4%
13,COc1ccc(S(=O)(=O)N2CCc3ccc(Cl)cc32)cc1C(=O)O,-54.6%
14,c1cnn(-c2ccc(CCNC3CCN(C4CC4)C3)cc2)c1 (stereo unspecified),14.2%
15,COCCC(=O)N1CCC2(CN(Cc3cccc(Cl)c3)C2)C1,81.2%
16,Cc1nc(N2CCC(C(O)c3nccn3C)CC2)c2cccnc2n1 (stereo unspecified),-11.6%
17,CC(C)c1ncc(CN2CCOC(C(=O)Nc3ccccc3)C2)cn1 (stereo unspecified),6.32%
18,CCNS(=O)(=O)c1cccc(CSC)c1,19.4%
19,Cc1cccc(C)c1NC(=O)c1n[nH]c(-n2cnnc2)n1,19.6%
20,NCc1ccc(Oc2cccc(Cl)c2Cl)cc1,13.2%
21,COc1cc(-c2cnnc(NCCCOC(C)C)n2)cc(OC)c1OC,57.9%
22,CCN1CCN(C(=O)NC(C)c2noc(-c3ccccc3)n2)CC1 (stereo unspecified),51.1%

row,SMILES,INHIBITION
1,COC[C@H]1CC[C@H]2[C@H](CCN2S(=O)(=O)Cc2ccccc2)O1,-34.6%
2,O=C(CCCNC(=O)c1cnccn1)Nc1ncc[nH]1,56.3%
3,Cn1cc2ncn(CCCOc3cccnc3)c(=O)c2n1,14.3%
4,Cc1nc(CN2C[C@@H]3CN(c4ncccn4)C[C@@H]3C2=O)cs1,-12.1%
5,CN(CCc1cccs1)C(=O)Nc1cnn(CC2CCCO2)c1 (stereo unspecified),6.33%
6,Oc1cc(CNCCCN2CCCC2)nc2ccc(F)cc12,62.8%
7,CN1C(=O)C2(CCN(CCO)C2)c2ccccc21 (stereo unspecified),34.7%
8,O=C(CCNc1ncccn1)N1CCC(Nc2cccnn2)CC1,0.411%
9,CCCC(=O)N1CCC(c2nn(C)c(=O)n2-c2ccccc2)CC1,28.7%
10,COCCN1Cc2ccccc2C2(CCN(S(C)(=O)=O)CC2)C1,-21.1%
11,O=C(COCc1nc(-c2ccncc2)no1)N1CCCC1,16.8%
12,CCc1ccc(C(=O)NCC2CCCN2CC)o1 (stereo unspecified),31.2%
13,CCOc1ccc(C2CCCN2Cc2nnnn2C2CC2)cc1 (stereo unspecified),48.2%
14,CCCNC(=O)Nc1ncc(-c2cccnc2)s1,15.5%
15,CC(C)n1nc2c(cc1=O)CN(Cc1nnc(C3CC3)o1)CC2,-25.9%
16,Cc1cc(N2CCCC2c2nnc3n2CCCCC3)nc(C)n1 (stereo unspecified),23.6%
17,O=c1cc(Cn2ccnc2)nc2n1CCCN(Cc1ccc(F)cc1)C2,-3.52%
18,N#Cc1ccc(C(=O)N2C[C@H](OCc3cccnc3)[C@H]3COC[C@H]32)cc1,-5.31%
19,CN(C)CCOC[C@H]1CC[C@H]2[C@H](CCN2C(=O)c2ccoc2)O1,34.6%
20,COc1ccc(CCC(=O)N(C)Cc2c(C)nn(C)c2C)cc1,40.9%
21,Cc1nc(CN(Cc2ccncc2)C2CCN(C)CC2)cs1,8.46%
22,COc1ccc(OC)c2c(C)cc(N(C)CCO)nc12,0.897%

row,SMILES,INHIBITION
1,Cc1cc(C(=O)N2CCC[C@]3(C[C@H](OCC4CC4)CO3)C2)no1,17.1%
2,O=C(NC1CC1)[C@@H]1CCO[C@@H]2CCN(C3CCOCC3)C[C@@H]21,26.8%
3,COc1cc(N2CC[C@@H](O)[C@@H]2Cc2ccccc2)ncn1,92.8%
4,COCCNC(=O)c1cc(S(=O)(=O)N2CCCCCC2)cs1,45.6%
5,CCC(C)(C)n1nnnc1C(c1cccs1)N1CCCCC1 (stereo unspecified),21.7%
6,CCCc1ccc(CN2C[C@H]3C(=O)N(CC4CC4)C[C@@]3(C(=O)O)C2)o1,6.28%
7,Cc1ccc(NC(=O)Nc2c[nH]c(=O)[nH]c2=O)c(Cl)c1,3.77%
8,COc1c(CNCCc2c[nH]c3ccccc23)c(C(C)C)nn1C,22.5%
9,O=S(=O)(C1CC1)N1CCO[C@H]2[C@H](OCC3CC3)CC[C@@H]21,-2.35%
10,COc1c(C2CCCN2C(=O)c2cnc(C)cn2)c(C)nn1C (stereo unspecified),-14.7%
11,O=C(Cc1ccc2c(c1)CCC2)NCCNc1cnccn1,8.64%
12,CCOCC1CN(S(=O)(=O)N(C)C)Cc2cnn(CC3CC3)c21 (stereo unspecified),-57.7%
13,COc1ccc(CCN2CCCC(CN(C)Cc3[nH]cnc3C)C2)cc1 (stereo unspecified),16.3%
14,CS(=O)(=O)NCC(=O)NC1CCCN(c2ccccn2)C1 (stereo unspecified),7.605%
15,COCCN1CCN(Cc2coc(-c3ccccc3Cl)n2)CC1,63.8%
16,O=C(O)C1(Cc2ccccc2Cl)CCN(c2ncccc2F)CC1,43.5%
17,Cc1ccc(-c2cc(C(=O)NCCC3=CCCCC3)[nH]n2)o1,49.9%
18,Cc1nn(C)c(N(C)C)c1CNCc1ccccc1Cn1cccn1,33.8%
19,CO[C@H]1CC[C@H]2[C@H]1OCCN2C(=O)CC1=CCCCC1,32.5%
20,CC(C)n1ccc2c(NC(=O)c3n[nH]c4c3CCC4)cccc21,76.9%
21,CCc1ccc2ncn(Cc3ncc[nH]3)c(=O)c2c1,15.2%
22,N#Cc1ccc2c(c1)CN(C(=O)C1CC=CC1)C2c1cnco1 (stereo unspecified),34.9%

row,SMILES,INHIBITION
1,CC(C)=CCN1CCN(C(=O)c2cc(C(C)C)on2)[C@H]2CS(=O)(=O)C[C@H]21,17.7%
2,N#Cc1ccnc(N2CCN(C(=O)NC3CCS(=O)(=O)C3)CC2)c1 (stereo unspecified),-19.9%
3,N#Cc1ccccc1CN1CCC(CN2CCOCC2)C1 (stereo unspecified),-19.8%
4,CN1CCC(N2CCCC(C(=O)N3Cc4ccccc4C3)C2)CC1 (stereo unspecified),10.6%
5,Cc1ccc(CN2CC[C@H](O)[C@@H](n3ccc(=O)[nH]c3=O)CC2)cc1,37.6%
6,COc1cc(OC)cc(C(=O)NCc2nn(C)c3c2COCC3)c1,24.2%
7,Cc1cccc(C)c1NC(=O)NCC1CCCN(C2CCOCC2)C1 (stereo unspecified),-15%
8,CC(C)CC(=O)N(C)Cc1nc(C(F)(F)F)cs1,62.9%
9,Cc1cc2c(=O)n3c(nc2s1)CCN(Cc1cnc(C)n1C)CC3,23.2%
10,COc1ccc(Br)c(C(=O)NCC2CCN(S(=O)(=O)C3CC3)CC2)c1,38.5%
11,COCCN1C(=O)CC[C@@H]2[C@H]1CCN2C(=O)N(C)C,-37.8%
12,O=C(NC1CC1)[C@H]1CC[C@@H]2[C@@H](CCN2c2ncc(F)cn2)O1,50.1%
13,Cc1ccc(C(=O)N2CCC3(CC2)CCN(CCN(C)C)C3=O)cn1,28.2%
14,Cc1cc2c(N3CCCC(OCc4cccnc4)C3)ncnc2s1 (stereo unspecified),85.2%
15,CC(C)CCN1C[C@@H]2C[C@H](C(=O)NCC(C)C)[C@H](C1)O2,61.3%
16,CN(C)C(=O)NCc1nnc2n1CCN(Cc1cccs1)C2,27.7%
17,CCc1ccccc1OCCN1C[C@@H](NS(C)(=O)=O)[C@H](C(C)C)C1,57.3%
18,Cc1ccc(CNCc2nnc3n2CC(C(F)(F)F)CC3)o1 (stereo unspecified),65.9%
